SMILES strings stand for the structures. Activity calls are given as the source filed them. How the source made its calls: active means hit-call score of the fitted dose curve at least 0.9, where 1 is the maximum; inactive means score below 0.9.

Chain of Cytochrome P450 2C19 (Homo sapiens) (P33261 whole entry, looked up): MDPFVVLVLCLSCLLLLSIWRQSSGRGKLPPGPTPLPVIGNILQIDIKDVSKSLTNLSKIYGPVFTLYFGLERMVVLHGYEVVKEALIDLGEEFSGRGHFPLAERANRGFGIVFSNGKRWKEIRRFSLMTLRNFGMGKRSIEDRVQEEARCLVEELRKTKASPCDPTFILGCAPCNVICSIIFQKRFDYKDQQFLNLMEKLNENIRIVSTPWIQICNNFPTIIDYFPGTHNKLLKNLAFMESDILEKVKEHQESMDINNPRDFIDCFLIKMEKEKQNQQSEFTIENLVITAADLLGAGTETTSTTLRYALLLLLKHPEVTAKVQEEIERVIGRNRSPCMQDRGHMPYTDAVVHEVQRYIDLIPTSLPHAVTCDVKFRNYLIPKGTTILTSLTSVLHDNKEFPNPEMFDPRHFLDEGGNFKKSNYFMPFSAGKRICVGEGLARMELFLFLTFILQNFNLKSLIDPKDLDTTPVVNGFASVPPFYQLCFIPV

This test addresses Cytochrome P450 2C19 (Homo sapiens) (UniProt P33261). The experiment in a line: ERF_FR_ADME_hCYP2C19_Omeprazole: Eurofins (ERF) CYP450-related Enzyme Activity (ADME) Assay for CYP2C19, Omeprazole Substrate. The protocol: ERF_FR_ADME_hCYP2C19_Omeprazole is a biochemical, single-readout assay that uses extracted gene-proteins in a cell-free assay. Measurements were taken 0.16 hour after chemical dosing in a 96-well plate. See CYP2C19 inhibition (HLM, omeprazole substrate).ERF_FR_ADME_hCYP2C19_Omeprazole is an assay component calculated from the ERF_FR_ADME_hCYP2C19_Omeprazole assay. It is designed to measure enzyme activity using a type of enzyme reporter as detected by peak area response of 5-hydroxyomeprazole with HPLC-MS/MS technology.Data from the assay component ERF_FR_ADME_hCYP2C19_Omeprazole was analyzed at the assay endpoint, ERF_FR_ADME_hCYP2C19_Omeprazole, in the positive analysis fitting direction relative to acetonitrile as the negative control and baseline of activity. Using a type of enzyme reporter, loss-of-signal activity can be used to understand changes in enzymatic activity as they relate to gene CYP2C19. To generalize the intended target to other relatable targets, this assay endpoint is annotated to the cyp intended target family, where the subfamily is steroidogenesis-related.
Assay is performed using 0.5uM omeprazole, cells are pre-incubated for 5 minutes, and then 10 minutes incubation with NADPH at 37C. Test Sample Requirements: Minimum for 1) Screen: 100 ul of 10 mM stock -OR- 1 to 2 mg (pre-weighed). 2) Dose Response: 250 ul of 10 mM stock -OR- 1.5 to 2 mg (pre-weighed).
In the case of `O=C(/C=C/c1ccc(O)cc1)CC(=O)/C=C/c1ccc(O)cc1`, the AC50 was 1740 nM (active).

Broadly, the AC50 is the concentration at which the activity in the assay is half-maximal.

The record behind these values is PubChem BioAssay AID2284090 (EPA ToxCast).
